Sampled rows, rich in hits. Any-hit rate of the full collection: about 10%.
JMJD2A Tudor inh: qHTS Assay for Inhibitors of JMJD2A-Tudor Domain; AID 504339, 2011; AlphaScreen JMJD2A-Tudor / H3K4me3 peptide binding; 390,000 tested, 4.4% active; Lysine-specific demethylase 4A (Homo sapiens), O75164; Potency, µM (doses to about 114 µM), inactives show at the top dose activity change, negative = inhibition, usual class: inhibitors; note: potency is the fitted concentration of half-maximal effect; % is set by controls: 0 for no effect and ±100 for the full control effect; nearly all actives have a fitted effect of over 50% in size
BAZ2B block: qHTS Assay for Inhibitors of BAZ2B; Potency, µM (highest dose often 114 µM), inactives show at the top dose activity change, negative = inhibition, most hits filed as inhibitors; AlphaScreen BAZ2B-H3K14Ac peptide displacement; 360,000 tested, 4.4% active; Bromodomain adjacent to zinc finger domain protein 2B (Homo sapiens), Q9UIF8; note: potency is the fitted concentration of half-maximal effect; % is set by controls: 0 for no effect and ±100 for the full control effect; nearly all actives have a fitted effect of over 60% in size
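AlphaScreen displacement: compounds (up to 110uM) incubated 30 min at room temperature with a preformed 50 nM BAZ2B/50 nM biotinylated H3K14Ac peptide complex in PBS pH 7.4 with Tween-20. Donor and acceptor beads at 10 ug/mL final added, 20 min light-protected before reading.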
CtBP-E1A inh: qHTS Assay for Inhibitors of the CtBP/E1A Interaction; 340,000 tested, 0.49% active; AlphaScreen GST-E1A/His-CtBP binding, 1536-well; hits give low values; CtBP / adenovirus E1A interaction (AlphaScreen); activity change, % (no concentration beside the values); in the data active = activity change below about -65%; inconclusive = mostly about -30% to -63%; note: % is set by controls: 0 for no effect and ±100 for the full control effect
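AlphaScreen with 125 nM GST-E1A and 125 nM His-CtBP (5X stocks) in Tris pH 8.0, 300 mM NaCl, BSA, Tween 20, TCEP. Compounds preincubated 2 h at 37 deg C, then glutathione donor/nickel acceptor beads added for 1 h at 37 deg C in dark.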
G9a inh: qHTS Assay for Inhibitors of Histone Lysine Methyltransferase G9a; Histone-lysine N-methyltransferase EHMT2 (Homo sapiens), Q96KQ7; 350,000 tested, 8.8% active; Potency, µM (series often up to 102 µM), without a hit: top-dose activity, negative = inhibition, usual class: inhibitors; G9a H3K9 monomethylation, AlphaScreen, 2 h; note: potency is the fitted concentration of half-maximal effect; % is set by controls: 0 for no effect and ±100 for the full control effect; nearly all actives have a fitted effect of over 75% in size
Target sequence (Q96KQ7 913-1193 limits assumed): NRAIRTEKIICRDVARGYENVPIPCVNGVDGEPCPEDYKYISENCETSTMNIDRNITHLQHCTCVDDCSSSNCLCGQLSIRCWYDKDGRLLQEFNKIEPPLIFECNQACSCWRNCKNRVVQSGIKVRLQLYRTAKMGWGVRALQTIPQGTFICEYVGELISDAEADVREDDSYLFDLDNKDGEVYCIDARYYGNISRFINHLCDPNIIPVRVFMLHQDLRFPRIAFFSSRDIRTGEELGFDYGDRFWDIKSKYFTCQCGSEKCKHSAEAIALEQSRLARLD
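Step 1: enzyme (final 20 nM) with compound, 15 min RT. Step 2: substrate peptide 500 nM and SAM 20 uM, 2 h RT. Step 3: anti-H3K9me1 antibody and AlphaScreen beads, 10 min, then plate read.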
Six1-Eya2 blk: qHTS Assay for Inhibitors of the Six1/Eya2 Interaction | Homeobox protein SIX1 (Homo sapiens) + Protein phosphatase EYA2 (Homo sapiens), … | AlphaScreen GST-Six1/His-Eya2 binding, biochemical; hits give low values | activity change, % (test concentration not listed) | 360,000 tested, 0.56% active; in the data active = activity change below about -65%; inconclusive = mostly about -30% to -63%; note: % is set by controls: 0 for no effect and ±100 for the full control effect
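Compounds are tested against tagged Six1 and Eya2 proteins bridged by glutathione donor and nickel acceptor beads; after a one-hour incubation at 37 °C without light, AlphaScreen emission is recorded.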
HP1b binding inh: HTS for Inhibitors of HP1-beta Chromodomain Interactions with Methylated Histone Tails. Chromobox protein homolog 1 (Homo sapiens), P83916. AlphaScreen HP1-beta / biotin-H3K9me3 peptide binding. Potency, µM (highest dose often 114 µM), for the others: top-dose activity change, negative = inhibition, actives largely listed as inhibitors. 390,000 tested, 0.56% active; note: potency is the fitted concentration of half-maximal effect; nearly all actives have a fitted effect of over 70% in size
Target sequence (P83916 whole entry, looked up): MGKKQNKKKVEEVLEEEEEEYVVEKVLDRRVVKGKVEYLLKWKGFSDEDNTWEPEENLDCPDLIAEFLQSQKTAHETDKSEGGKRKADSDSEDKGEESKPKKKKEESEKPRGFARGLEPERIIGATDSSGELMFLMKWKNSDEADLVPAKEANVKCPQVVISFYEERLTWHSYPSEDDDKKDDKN
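AlphaScreen: HP1-beta (50 nM) preformed 30 min with biotin-H3(1-18)K9me3 peptide (50 nM) in PBS pH 7.4, 0.01% Tween-20. Compound added for 30 min at RT, then streptavidin donor/nickel chelate acceptor beads (10 ug/mL) for 30 min.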
* = called active by the depositor; ? = inconclusive; · = not tested or not shown; [ ] = dose if it differs, or a comment. Unless noted, calls come from the whole dose curve; as a rule, active = well fitted inhibition curve with a large enough effect; inconclusive = small, poorly fitted or top-dose-only effect; inactive = no such curve, though single readings can be large or run the other way.

SMILES | JMJD2A Tudor inh | BAZ2B block | CtBP-E1A inh | G9a inh | Six1-Eya2 blk | HP1b binding inh
Cc1onc(-c2c(Cl)cccc2Cl)c1NC(=O)NNc1ccccc1 | -16% | -15% | · | 40µM* | -5 | 63%
CCOc1ccccc1C(=O)NCC(=O)N(C)Cc1cccnc1 | -5% | -5% | 2 | 40µM* | 4 | 14%
CCC1CN(C(=O)Nc2cc(Cl)ccc2C(=O)OC)c2ccccc2S1 (stereo not given) | -10% | -5% | · | -16%[59 µM] | · | 59%
COc1cc(NC(=O)c2ccc3c(c2)S(=O)(=O)N=C2CCCCCN23)cc(OC)c1 | -20% | 11% | -21 | 50µM* | ? | -4%
COCCNCC(=O)N1CCCCCC1 | 3.5µM* | 50µM* | 1 | 8.9µM* | 2 | -29%
Cc1cc(C)c(CN2CCN(C(=O)Cn3cnc4c(NCc5ccccc5)ncnc43)CC2)c(C)c1 | ? | · | -8 | · | -16 | 11%
CCNC(=O)CC1C(=O)N(c2cccc(OC)c2)C(=O)N1Cc1ccc(OC)c(OC)c1 (stereo not given) | -11% | 2% | · | 8%[59 µM] | · | 17%
CCC(=O)N1c2ccccc2CC1C(=O)NCCc1ccccc1 (stereo not given) | -19% | -1% | · | 25%[59 µM] | · | 4%
CC(=O)Nc1ccc(S(=O)(=O)NCCC(=O)OCc2nc(N)nc(Nc3ccccc3C)n2)cc1 | -27% | -22% | 2 | 4%[0.501 µM] | -18 | 34%
Fc1ccccc1CSc1nc2ccccc2[nH]1 | -8%[11.4 µM] | -5% | -2 | 50µM* | 12 | -11%
Nc1ccccc1Sc1c[nH]c2ccccc12 | ? | ? | · | 45µM* | -9 | -16%
COc1ccc(CCNC(=O)CC(Cc2ccc(C)cc2)C(=O)O)cc1OC (stereo not given) | -18% | 0% | · | -6% | 0 | 11%
COc1ccc(Cl)cc1CC=NNC(=O)c1ccncc1 | -7% | · | -2 | · | -5 | 44%
COc1ccc(NC(=O)CN(C)C(=O)c2cccc(S(=O)(=O)N3CCN(c4ccc(F)cc4)CC3)c2)cc1 | -31% | · | -16 | · | -4 | 10%
COc1cc(OC)cc(Oc2ccc(S(=O)(=O)N3CCCCC3)cc2[N+](=O)[O-])c1 | ? | -27% | -6 | 79µM* | -26 | -15%
S=C(NCCCN(Cc1ccc(Cl)cc1)c1ccc(Br)cn1)NCc1ccc2nc[nH]c2c1 | 50µM* | · | · | · | · | -15%
CN1/C(=C\C(=O)COc2ccc3c(c2)OCO3)C(C)(C)c2ccccc21 | ? | 28µM* | -23 | ? | ? | ?
O=C(/C=N/O)NCCCN1CCOCC1 | -8% | -28% | 4 | -48%[59 µM] | 5 | 28%
Cc1cc2oc(C(=O)Nc3ccc(S(=O)(=O)Nc4ncccn4)cc3)cc(=O)c2cc1C | -14% | -10% | · | -17%[59 µM] | · | -3%
CCCn1c(=S)[nH]c2sc3c(c2c1=O)CCCC3 | -33% | -4% | 1 | -5% | 5 | 22%
CCCCCC(=O)NNC(=S)NC(=O)c1ccccc1[N+](=O)[O-] | -13% | -29% | -13 | -42% | 2 | 21%
C[N+]1(CCn2ccc3ccccc32)CCCCC1 | 25µM* | -5% | · | 50µM* | 0 | -5%

Screening data deposited in PubChem by National Center for Advancing Translational Sciences (NCATS).
